Screens: PubChem, National Center for Advancing Translational Sciences (NCATS)
The list is not random: actives were taken first. Their share in the collection is about 2.1%.
TDP43 rescue: inhibitors of TDP-43 toxicity in yeast; TDP-43 expressing yeast growth rescue, BacTiter-Glo, 24 h; AID 652104; Potency, µM (series often up to 46.1 µM), without a hit: at the top dose growth rescue (activation), actives largely listed as activators; 410,000 compounds, 1.8% hits; further: % of control where 0% means no effect; nearly all actives have a fitted effect of over 50% in size
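Galactose-induced TDP-43 yeast, OD600=0.02, compound pinned; 24 hr, 30 deg C; BacTiter-Glo luminescence for growth. Inhibitors of TDP-43 toxicity read as activators.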
FUS suppressor: rescues growth of FUS-expressing yeast; S. cerevisiae FUS-expressing, growth rescue, OD600, 24 h; 390,000 compounds, 0.24% hits; Potency, µM (titrated, usually from 76.6 µM), hits mostly activators;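 further: plate controls were DMSO vehicle for no effect and reference control for full effect; nearly all actives have a fitted effect of over 55% in size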
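S. cerevisiae expressing FUS from galactose induction served as the toxicity model. Growth after 24hr at 30C, read as absorbance at 600 nm, indicates suppression of toxicity; compounds dosed at several concentrations.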
Abeta yeast res: A-beta toxicity reversal in yeast; yeast expressing A-beta42, growth rescue, OD600, 48 h; response scale: 0% DMSO, 100% iron-clioquinol control; Potency, µM (titrated, usually from 46.1 µM), actives largely listed as activators; 410,000 compounds, 0.063% hits; AID 1347071; further: nearly all actives have a fitted effect of over 55% in size
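Yeast A-beta toxicity model in growth medium with pinned compounds, 48 h at 30 C; growth read as absorbance at 600 nm. Normalized to FeCl3/clioquinol equimolar mix (positive) and DMSO (negative).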
aSyn rescue: inhibitors of alpha-synuclein toxicity in yeast; Yeast expressing alpha-synuclein, growth rescue, BacTiter-Glo, 24 h; Potency, µM (doses to about 46.1 µM), for the others: at the top dose growth rescue (activation), most hits filed as activators; 370,000 compounds, 0.14% hits; further: % of control where 0% means no effect; nearly all actives have a fitted effect of over 65% in size
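Screening used galactose-induced yeast with toxic alpha-synuclein levels, exposed to compound for 24 hr at 30 deg C. Cell growth, read with BacTiter-Glo luminescence, gave the measured signal.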
* marks the source's active call; other numbers are inactive results; i = inactive; ? = inconclusive; . = no result shown; ! = not confirmed by another sample; [ ] = dose if it differs, or a comment. The call rests on the fitted dose curve; in most records, active means well fitted curve in the direction sought with a large enough effect; inconclusive means small, poorly fitted or top-dose-only effect, or another doubt; inactive means no such curve, though single readings can be large; an effect the other way counts as inactive or inconclusive. Potency means the concentration at half of the fitted maximal effect.

SMILES	TDP43 rescue	FUS suppressor	Abeta yeast res	aSyn rescue
COc1cccc2cc(C(=O)NCCc3c(C)[nH]c4ccc(F)cc34)c(=O)oc12	8.8%	i	i	-13.0%
COc1ccc(-c2cc(-c3ccc(OC)c(OC)c3)n[nH]2)c(O)c1	?	.	i	-6.9%
N/C(=N/OC(=O)c1cccc([N+](=O)[O-])c1)c1cccc([N+](=O)[O-])c1	3.2%	i	i	-8.7%
Cc1ccc(NC(=O)CN2C(=O)CCc3ccccc32)cc1C	?	i	i	.
O=C(Cc1c(Cl)cccc1Cl)OCC(=O)N1CCc2ccccc2C1	19.2%	.	i	4.8%
CCOC(=O)c1ccc(S(=O)(=O)n2c(=O)oc3ccccc32)cc1	24.4%	i	i	1.8%
CCOC(=O)CC[C@@]1(C(=O)OCC)C[C@@H](CC(=O)NCc2ccc(C)o2)C(=O)N2CCCC=C21	.	i	.	.
O=C(CCn1c(=O)oc2ccccc21)N(Cc1ccccc1)c1ccccc1	22.4µM*	i	i	-0.5%
CCOC(=O)C1=C(COC(=O)c2ccc([N+](=O)[O-])s2)NC(=O)NC1C (stereo not drawn)	20µM*	i	i	-73.8%
Cc1cc(=O)oc2cc(O)cc(O)c12	3.9%	i	i	-1.2%
Cc1ccccc1OCCCc1c(C)n[nH]c1C	20µM*	i	i	8.0%
COc1cccc(CNC(=O)COCc2cc(-c3ccc4c(c3)OCO4)on2)c1	35.5µM*	i	i	.
OC(c1ccccc1)(c1ccccc1)C1CCN(CCCOc2ccc(Br)cc2)CC1	.	i	.	.
CCn1c(C)cc(C(=O)CSc2nnnn2C2CCCC2)c1C	20µM*	.	i	0.5%
O=C(c1ccco1)N1CCN(/C=C2\Nc3ccccc3C(=O)N2c2ccc(F)cc2)CC1	.	.	.	0.0%
O=[N+]([O-])c1nn(-c2ccc3c(c2)OCCO3)n(O)c1=NC1CCCCC1	7.94µM*	i	i	14.0%
COc1ccc(CCn2nnnc2C2(c3ccc(C)cc3)CC2)cc1	.	.	.	-3.2%
CCCCCCCCCCCCCCCCCC(=O)NCC(COP(=O)([O-])OCC[N+](C)(C)C)OCC (stereo not drawn)	.	.	.	-75.4%
O=C(O)c1ccccc1-n1c2ccccc2c2ccccc21	20µM*	i	i	?
Cc1cccn2c(=O)c(/C=C(\C#N)C(N)=O)c(N3CCN(c4cccc(Cl)c4)CC3)nc12	25.1µM*	?	i	-3.6%
COC(=O)[C@]12C[C@H](CC(=O)NCCc3ccccc3OC)C(=O)N(Cc3cccc4ccccc34)C1=C[C@H](COCc1ccccc1)O[C@@H]2C	.	15.8µM*	.	.
CN1C(=O)c2cc(NC(=O)c3ccc(F)cc3)ccc2OC[C@H]2O[C@H](CC(=O)NC3CCC3)CC[C@H]21	.	i	.	.
CCc1ccc2oc(-c3ccc(NC(C)=O)cc3)nc2c1	3.55µM*	i	i	-31.2%
COc1cc(Cl)ccc1OCc1cc(C(=O)NCc2cc(C(C)C)no2)no1	11.2µM*	.	i	11.8%
C[C@@H]1CN([C@H](C)CO)C(=O)CCCn2nncc2CO[C@@H]1CN(C)S(=O)(=O)c1ccccc1F	15.8µM*	i	i	-3.9%
SMILES	TDP43 rescue	FUS suppressor	Abeta yeast res	aSyn rescue
COC(=O)[C@]12C[C@H](CC(=O)NCC3CCCCC3)C(=O)N(CCc3ccc(OC)c(OC)c3)C1=C[C@H](COCc1ccccc1)O[C@@H]2C	.	10µM*	.	.
Cc1ccnc2ccc(F)cc12	.	.	.	1.3%
COC1=Cc2c(ccc3ccc(=O)oc23)OC1(C)C	12.6µM*	i	i	.
Cc1ccc(OCC(=O)Nc2ccc3nc(SCC(=O)N4CCOCC4)sc3c2)cc1C	13.2%	i	i	.
CCOC(=O)c1nc(NCCc2ccccc2)sc1C	12.6µM*	i	i	-17.3%
COc1ccc(CC(=O)Nc2ccc(F)c(S(=O)(=O)N3CCOCC3)c2)cc1	4.5%	i	i	-0.2%
COC(=O)c1cccc(NC(=O)c2ccc(OC)c(Cl)c2)c1	11.2µM*	i	i	1.6%
Cc1ccc(CN2CCCCC(NC(=O)Nc3ccccc3)C2=O)cc1 (stereo not drawn)	.	i	.	.
CCOc1ccccc1OCCCC(=O)N1CCN(S(=O)(=O)c2cc(F)ccc2F)CC1	?	?	i	-4.3%[1.84 µM]
CC(=O)Nc1ncc2c(n1)CC(c1ccco1)CC2=O (stereo not drawn)	-1.2%	i	i	-3.8%
CC(C)c1cc(-c2nc(-c3ccc(Cl)cc3)no2)n[nH]1	12.2%	i	i	.
CCOC(=O)C1CCN(S(=O)(=O)c2ccc(OC)c(OC)c2)CC1	-6.3%	i	i	-0.5%
COc1ccc(Cc2c(-c3cccc(Cl)c3)nc3ccc(Cl)cn23)c(C)c1	35.5µM*	i	i	7.9%
COc1cccc(Oc2cncnc2-c2ccc(OC)cc2O)c1	20µM*	i	i	?
CC(=O)N1CCN(c2ccc(NC(=O)C(C)Oc3ccc(Cl)cc3Cl)cc2)CC1 (stereo not drawn)	11.2µM*	?	i	3.0%
CCCCCCN1C[C@H](n2cc(COC(=O)c3ccccc3)nn2)[C@@H](O)C[C@@H]1c1ccc(C)cc1	35.5µM*	?	i	-14.3%
COc1ccc(-c2cc3nc(C)c(CCC(=O)N4CCN(c5cccc(Cl)c5)CC4)c(C)n3n2)c(OC)c1	?	i	i	.
Cc1ccc2nc(-c3ccc(C#N)cc3)c(Cc3cccc(Cl)c3)n2c1	35.5µM*	i	i	?
Cc1nc(Nc2ccccc2)sc1C(=O)c1ccccc1	-14.8%[1.82 µM]	i	i	-6.5%
CC(NC(=O)CCCCCCN1C(=O)c2ccccc2C1=O)c1ccc2c(c1)CCCC2 (stereo not drawn)	35.5µM*	.	i	-16.3%
Cc1ccc(-c2csc3nc[nH]c(=S)c23)cc1C	25.1µM*	i	?	?
O=C(C[N+]12CN3CN(CN(C3)C1)C2)c1ccc(Cl)cc1	.	.	.	20.1%
CNc1ncc(C(=O)c2ccc(Cl)cc2)s1	10µM*	i	i	-2.9%
N#Cc1ccc(OCc2cccc(S(=O)(=O)N3CCOCC3)c2)cc1	?	i	i	20.6%
COc1ccc(Cl)cc1NC(=O)CSc1nc2ccccc2nc1N1CCCCC1	19.4%	i	i	.
SMILES	TDP43 rescue	FUS suppressor	Abeta yeast res	aSyn rescue
Cc1c(C(=O)NCc2ccc3c(c2)OCO3)oc2ccccc12	15.8µM*	i	i	4.5%
Cc1ccccc1[C@@]1(C)ON(c2ccccc2C(F)(F)F)C1=O	10.8%	i	i	14.2%
CC(C)(C)OC(=O)N1CCC(N[C@@H](Cc2c[nH]c3ccccc23)C(=O)NCCc2c[nH]c3ccccc23)(C(=O)NC2CCCCC2)CC1	.	20µM*	.	.
c1ccc(-c2ccc(OCCOCCn3cncn3)cc2)cc1	14.1µM*	i	i	-0.2%
CC1Oc2ccccc2N(Cc2ccccc2Cl)C1=O (stereo not drawn)	19.3%	i	i	9.0%
O=C(O)CC1(CC(=O)Nc2ccc(Oc3cccc(C(F)(F)F)c3)nc2)CCCC1	12.2%	i	i	4.2%
Cc1nc2oc3ccccc3c(=O)c2cc1C(=O)O	-19.7%	i	i	0.2%
COc1cccc(C(=O)Nc2c(C(=O)NC(C)(C)C)oc3ccccc23)c1	17.8µM*	i	i	.
